Records with an inconclusive call do not appear. A number with no mark means an inactive call. Active and inactive are the calls of the source. Calls come from the whole dose curve; as a rule, active = well fitted curve in the direction sought with a large enough effect; inconclusive = small, poorly fitted or top-dose-only effect, or another doubt; inactive = no such curve, though single readings can be large; an effect the other way counts as inactive or inconclusive.

For 21 compounds, Potency, activation and activity change, negative = inhibition results are on record in PubChem BioAssay (NCATS).

In assay [1] the target is Rap guanine nucleotide exchange factor 3 (Homo sapiens) (UniProt O95398). The assay can be described thus: Confirmatory qHTS for antagonist of cAMP-regulated guanine nucleotide exchange factor 3 (EPAC1) (AID 1645880). Note: nearly all actives have a fitted effect of over 55% in size. Note: potency is the fitted concentration of half-maximal effect. An outline of the steps: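 Released BODIPY-GDP fluoresces less than Rap1-bound BODIPY-GDP; the signal is followed at 480/540 nm at 5-min intervals over 30 min, after 5 min at room temperature. Reactions contain 100 nM EPAC1, 250 nM RAP1B-BODIPY-GDP and 50 uM GDP; results are normalized to ATA and DMSO.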

Assay [2] has the same target. Kind of assay: Confirmatory qHTS for agonist of cAMP-regulated guanine nucleotide exchange factor 3 (EPAC1) (AID 1645881).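 Note: EPAC1 catalysed release of BODIPY-GDP from Rap1B seen as fluorescence loss; 100% = effect of cAMP agonist control; nearly all actives have a fitted effect of over 75% in size.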
Assay [3] has as its target Rap guanine nucleotide exchange factor 4 (Homo sapiens) (UniProt Q8WZA2). The assay can be described thus: Confirmatory qHTS for agonist of cAMP-regulated guanine nucleotide exchange factor 4 (EPAC2) (AID 1645884).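 Note: nucleotide exchange releases bodipy-GDP from Rap1 and this lowers its fluorescence; % is set by controls: 0 for no effect and ±100 for the full control effect; nearly all actives have a fitted effect of over 65% in size.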
For assay [4] the target is unchanged. Kind of assay: Confirmatory qHTS for antagonist of cAMP-regulated guanine nucleotide exchange factor 4 (EPAC2) (AID 1645885). For activity change, negative = inhibition: % is set by controls: 0 for no effect and ±100 for the full control effect. Note: nearly all actives have a fitted effect of over 25% in size. Note: potency is the fitted concentration of half-maximal effect.
The target of assay [5] is Rap guanine nucleotide exchange factor 3 (Homo sapiens) (UniProt O95398). The assay can be described thus: Counterscreen qHTS for antagonist of cAMP-regulated guanine nucleotide exchange factor 3 (EPAC1) (AID 1645888). Note: % of control where 0% means no effect. An outline of the steps: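 Measured: fluorescence of BODIPY-GDP bound to Rap1B, which falls as exchange proceeds. Conditions include 50 uM competing GDP, 5 and 30 min reads, and a later cAMP challenge for antagonist detection.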

Sequence of Rap guanine nucleotide exchange factor 3 (Homo sapiens) (O95398 whole entry, looked up): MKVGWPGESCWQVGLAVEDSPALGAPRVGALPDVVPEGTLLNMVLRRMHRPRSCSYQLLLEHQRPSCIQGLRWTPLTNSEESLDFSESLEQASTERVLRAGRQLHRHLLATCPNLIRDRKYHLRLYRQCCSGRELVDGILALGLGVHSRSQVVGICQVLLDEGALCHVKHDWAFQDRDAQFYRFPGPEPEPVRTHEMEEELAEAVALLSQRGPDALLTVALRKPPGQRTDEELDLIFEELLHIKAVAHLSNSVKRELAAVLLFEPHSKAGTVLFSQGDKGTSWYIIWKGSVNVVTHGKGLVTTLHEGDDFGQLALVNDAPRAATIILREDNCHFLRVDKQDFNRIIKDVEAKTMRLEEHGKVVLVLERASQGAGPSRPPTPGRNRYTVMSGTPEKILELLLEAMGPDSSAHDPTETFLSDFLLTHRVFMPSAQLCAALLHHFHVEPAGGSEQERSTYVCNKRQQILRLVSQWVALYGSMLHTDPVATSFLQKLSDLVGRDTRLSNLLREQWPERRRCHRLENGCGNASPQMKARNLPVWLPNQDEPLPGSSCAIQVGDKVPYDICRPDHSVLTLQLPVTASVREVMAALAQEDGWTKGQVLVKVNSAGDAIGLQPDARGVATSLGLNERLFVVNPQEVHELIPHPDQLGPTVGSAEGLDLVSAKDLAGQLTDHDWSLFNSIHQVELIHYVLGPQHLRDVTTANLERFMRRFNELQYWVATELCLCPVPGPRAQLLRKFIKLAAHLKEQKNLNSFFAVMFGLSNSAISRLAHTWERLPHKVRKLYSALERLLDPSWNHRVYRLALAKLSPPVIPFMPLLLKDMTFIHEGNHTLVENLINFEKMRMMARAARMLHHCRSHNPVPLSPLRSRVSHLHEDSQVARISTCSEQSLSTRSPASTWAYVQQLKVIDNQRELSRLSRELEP
Sequence of Rap guanine nucleotide exchange factor 4 (Homo sapiens) (Q8WZA2 whole entry, looked up): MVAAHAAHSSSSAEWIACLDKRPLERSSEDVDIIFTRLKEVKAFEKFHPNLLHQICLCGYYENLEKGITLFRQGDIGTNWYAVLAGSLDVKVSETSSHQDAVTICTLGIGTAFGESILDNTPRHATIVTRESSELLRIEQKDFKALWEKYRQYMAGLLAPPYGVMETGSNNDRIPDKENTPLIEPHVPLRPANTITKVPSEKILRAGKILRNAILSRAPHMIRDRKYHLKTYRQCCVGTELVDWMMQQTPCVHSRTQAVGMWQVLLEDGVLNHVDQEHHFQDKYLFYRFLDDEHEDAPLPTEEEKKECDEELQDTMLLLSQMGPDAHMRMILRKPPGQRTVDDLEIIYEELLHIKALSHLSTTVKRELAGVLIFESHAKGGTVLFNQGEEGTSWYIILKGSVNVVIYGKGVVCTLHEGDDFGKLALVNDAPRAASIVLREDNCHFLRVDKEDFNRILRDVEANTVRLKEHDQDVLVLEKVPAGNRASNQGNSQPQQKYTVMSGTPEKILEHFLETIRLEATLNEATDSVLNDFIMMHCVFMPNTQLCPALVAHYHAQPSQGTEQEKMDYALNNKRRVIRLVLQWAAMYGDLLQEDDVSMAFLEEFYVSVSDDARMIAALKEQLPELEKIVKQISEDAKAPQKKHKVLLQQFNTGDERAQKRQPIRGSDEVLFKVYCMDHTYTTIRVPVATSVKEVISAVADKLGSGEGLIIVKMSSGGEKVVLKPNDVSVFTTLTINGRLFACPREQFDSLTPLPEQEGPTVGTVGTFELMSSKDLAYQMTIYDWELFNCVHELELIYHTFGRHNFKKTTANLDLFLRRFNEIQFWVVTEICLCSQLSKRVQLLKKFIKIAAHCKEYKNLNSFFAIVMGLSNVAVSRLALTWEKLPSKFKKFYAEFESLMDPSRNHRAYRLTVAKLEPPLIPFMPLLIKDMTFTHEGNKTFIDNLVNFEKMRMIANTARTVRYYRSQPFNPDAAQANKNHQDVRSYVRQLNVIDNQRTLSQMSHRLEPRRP

Turning to `Cc1ccc(S(=O)(=O)N2CCCCC2)cc1C(=O)NCCC1=CCCCC1`, the Potency result in assay [1], in assay [2], in assay [3], in assay [4] and in assay [5] was “inactive” throughout.
Consider `COc1cccc(NC(=O)CCNC(=O)Cn2ccc3ccccc3c2=O)c1`, for which the Potency result in assay [1], in assay [2], in assay [3], in assay [4] and in assay [5] was “inactive” throughout.
As to `CN(Cc1ccccc1N1CCCC1)C(=O)c1cc2cc(Cl)ccc2o1`, the Potency entry in assay [1], in assay [2], in assay [3], in assay [4] and in assay [5] was “inactive” throughout.
`CCCN(CCC)Cc1cc(=O)oc2cc(C)cc(C)c12`: the Potency entry in assay [1], in assay [2], in assay [3] and in assay [5] was “inactive” throughout. The Potency in assay [4] is 12 µM (active).
In the case of `CCOC(=O)C1=C(N)OC2=C(C(=O)CC(C)(C)C2)C1c1ccc(CC)s1` (stereo not given), the Potency entry in assay [1], in assay [2], in assay [3], in assay [4] and in assay [5] was “inactive” in each case.
Turning to `CC1CN(C(=O)CCC(=O)NCc2cccc(Cl)c2)c2ccccc2S1` (stereo not given), the Potency entry in assay [1], in assay [2], in assay [3], in assay [4] and in assay [5] was “inactive” throughout.
`CCOC(=O)c1sc(N2C(=O)C(O)=C(C(=O)c3ccco3)C2c2cccc([N+](=O)[O-])c2)nc1C` (stereo not given): the Potency in assay [1] was 5.36 µM (active). Further, the Potency result in assay [2], in assay [3], in assay [4] and in assay [5] was “inactive” each time.
With `CC(C)(C)c1cc(NC(=O)COC(=O)c2ccc(O)cc2O)n(-c2ccccc2)n1`, the Potency entry in assay [1], in assay [2] and in assay [4] was “inactive” each time. The activation in assay [3] was 8.65% [at 17.1 µM, percent relative to cAMP agonist control]. Besides, in assay [5], the activity change, negative = inhibition was -16.3% [at 30.8 µM].
Take `CC(=O)c1sc(NC(=O)c2c(F)cccc2F)nc1C`: the Potency entry in assay [1], in assay [2], in assay [3], in assay [4] and in assay [5] was “inactive” in each case.
For `CCn1c(CSc2nc3ccccc3s2)nnc1SCC(=O)c1ccc(O)c(O)c1`, the Potency entry in assay [1], in assay [2], in assay [3], in assay [4] and in assay [5] was “inactive” in each case.
Turning to `COC(=O)c1ccccc1NC1=C/C(=N\S(=O)(=O)c2ccc(C(=O)O)cc2)c2ccccc2C1=O`, in assay [1], the Potency is 22.4 µM (active). Moreover, the Potency result in assay [2] and in assay [4] was “inactive” in each case. Moreover, the activation in assay [3] is 7.9% [at 17.1 µM, percent relative to cAMP agonist control]. In assay [5], the activity change, negative = inhibition is 14.1% [at 30.8 µM].
Turning to `Cc1[nH]n(-c2ccccc2)c(=O)c1C(c1cccc([N+](=O)[O-])c1O)c1c(C)[nH]n(-c2ccccc2)c1=O`, in assay [1], the Potency was 44.7 µM (active). Also, the Potency result in assay [2] and in assay [4] was “inactive” each time. Moreover, the activation in assay [3] is 0.393% [at 17.1 µM, percent relative to cAMP agonist control]. Moreover, the activity change, negative = inhibition in assay [5] is 23.8% [at 30.8 µM].
Take `COc1ccc(OC)c(NC(=O)CN(C)CCOc2ccc(Br)cc2)c1`: the Potency entry in assay [1], in assay [2], in assay [3], in assay [4] and in assay [5] was “inactive” each time.
Consider `O=C(Nc1nc(-c2ccccc2)cs1)c1ccccc1NS(=O)(=O)c1ccc(F)cc1`, for which the Potency in assay [1] and in assay [4] was 19 µM (active) throughout. Besides, the Potency result in assay [2], in assay [3] and in assay [5] was “inactive” throughout.
With `C[C@@H]1CN([C@@H](C)CO)S(=O)(=O)c2ccc(Br)cc2O[C@H]1CN(C)Cc1ccccc1F`, the Potency entry in assay [1], in assay [2], in assay [3], in assay [4] and in assay [5] was “inactive” in each case.
For `CCOc1ccc(NC(=O)CN(C)C(=O)c2cc(C3CC3)nn2-c2ccccc2)cc1OCC`, the Potency entry in assay [1], in assay [2], in assay [3], in assay [4] and in assay [5] was “inactive” each time.
In the case of `COC(=O)[C@@H]1C[C@@H](c2ccccc2)[C@H](C)C1(C)C`, the Potency result in assay [1], in assay [2], in assay [3], in assay [4] and in assay [5] was “inactive” each time.
Regarding `COc1ccc(S(=O)(=O)N2CCOC23CCN(S(=O)(=O)c2cccs2)CC3)cc1`, the Potency result in assay [1], in assay [2] and in assay [4] was “inactive” each time. For the same compound, the activation in assay [3] was 4.26% [at 17.1 µM, percent relative to cAMP agonist control]. Further, in assay [5], the activity change, negative = inhibition was -10.2% [at 30.8 µM].
Take `CCN(CC)S(=O)(=O)c1c(Br)cc(C)cc1Br`: the Potency result in assay [1] and in assay [2] was “inactive” throughout. In addition, the activation in assay [3] was 0.523% [at 17.1 µM, percent relative to cAMP agonist control]. For the same compound, the Potency in assay [4] was 3.79 µM (active). The activity change, negative = inhibition in assay [5] was -9.59% [at 30.8 µM].
As for `O=C(O)c1ccccc1NS(=O)(=O)c1ccc(NN=Cc2ccc(F)cc2)c([N+](=O)[O-])c1`, in assay [1], the Potency is 26.9 µM (active). Moreover, the Potency entry in assay [2], in assay [3], in assay [4] and in assay [5] was “inactive” each time.
With `CCN1C(=O)/C(=C/c2ccc(N3CCCC3)cc2)NC1=S`, the Potency result in assay [1], in assay [2] and in assay [4] was “inactive” throughout. For the same compound, in assay [3], the activation is 1.83% [at 17.1 µM, percent relative to cAMP agonist control]. Besides, the activity change, negative = inhibition in assay [5] was 97.9% [at 30.8 µM].
